In assay [1] the target is alpha-glucosidase (Oryza sativa, rice) (UniProt Q653V4). The assay is described as follows: Counterscreen for Glucocerebrosidase Inhibitors: qHTS Assay for Rice alpha-Glucosidase at pH 5.0 (AID 997). The procedure, abridged:
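Rice alpha-glucosidase (4 nM final) with 400 uM 4-methylumbelliferyl-alpha-D-glucopyranoside in citrate buffer pH 5.0, 20 min at room temperature, stopped at pH 10; fluorescence 365/440 nm, compounds 0.7 nM–77 uM, AC50 from Hill fits.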
A general note: The purpose of a counterscreen is to sort out artefacts and off-target activity.

Assay [2] can be described thus: Validation of Assay for Modulators of Lamin A Splicing (AID 1459; active means well fitted curve in the direction sought with a large enough effect in the signal ratio; the % refers to the signal ratio;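 further: cells exposed to compound for two days before reading; ratio rise marks activators and ratio drop marks inhibitors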). In outline:
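Splicing correction read as GFP (500-530 nm) over DsRed2 (575-640 nm) object intensity after 48 h compound exposure of reporter HeLa S3 clones (600 cells/well, 2% FBS medium); ancitabine and cycloheximide titrations, 0.5% DMSO as vehicle.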

The target of assay [3] is DNA repair nuclease/redox regulator APEX1 (Homo sapiens) (UniProt P27695). The assay is described as follows: qHTS Validation Assay for Inhibitors of the Human Apurinic/apyrimidinic Endonuclease 1 (APE1) (AID 1705;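 further: TAMRA fluorescence gain over two minutes as APE1 cuts a quenched THF abasic duplex; series mostly up to about 57 µM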). The procedure, abridged:
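Activity read as rising fluorescence (598 nm emission, 525 nm excitation) from incision of a TAMRA/BHQ-2 duplex carrying a THF abasic site (50 nM). Compound and enzyme sat 15 min at RT before substrate start; signal change between first and third 60-s reads.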

Assay [4] in a line: Counterscreen for APE1 Inhibitors: Fluorescent Dye Displacement Validation Assay (AID 1707). In outline: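 Thiazole Orange (250 nM) bound to 50 nM TAMRA-labelled dsDNA with tetrahydrofuran abasic site; displacement by DNA-binding compounds lowers fluorescence. Buffer 50 mM Tris-HCl pH 7.5, 50 mM NaCl, 2 mM MgCl2, 0.01% Tween-20; endpoint read at 480/540 nm.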
A short description of assay [5]: qHTS for differential inhibitors of proliferation of Plasmodium falciparum line GB4 (AID 1816).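 Further: parasite growth measured after 72 h incubation.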 Further: potency means the concentration at half of the fitted maximal effect. Conditions: Potency: Plasmodium falciparum GB4 proliferation inhibition. A general note: Quantitative high-throughput screening tests each substance at several concentrations.
A short description of assay [6]: qHTS for differential inhibitors of proliferation of Plasmodium falciparum line 3D7 (AID 1876). Further: potency means the concentration at half of the fitted maximal effect.
Assay [7] is described as follows: qHTS for differential inhibitors of proliferation of Plasmodium falciparum line D10 (AID 1877).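 Further: parasites grown with compound for 72 h before DNA staining.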 Further: potency means the concentration at half of the fitted maximal effect.
The nature of assay [8]: qHTS for differential inhibitors of proliferation of Plasmodium falciparum line Dd2 (AID 1882).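 Further: series mostly up to about 29 µM; compound exposure of 72 h on infected erythrocytes; nearly all actives have a fitted effect of over 65% in size.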 To be noted: Potency: Plasmodium falciparum Dd2 proliferation inhibition. The procedure, abridged: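 SYBR Green I DNA fluorescence read-out, ex 485/em 535 nm. Signals were normalized to 0.29 uM artemisinin and DMSO wells, then corrected using vehicle-only plates flanking each stack. Parasite growth ran 72 h in erythrocytes before lysis.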

The nature of assay [9]: qHTS for differential inhibitors of proliferation of Plasmodium falciparum line HB3 (AID 1886).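 Further: parasites grown with compound for 72 h before SYBR Green readout.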 Further: potency means the concentration at half of the fitted maximal effect. Conditions: Potency: Plasmodium falciparum HB3 proliferation inhibition.
Assay [10] can be described thus: qHTS for differential inhibitors of proliferation of Plasmodium falciparum line 7G8 (AID 1815).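 Further: parasite growth measured after three days of incubation.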 Further: potency means the concentration at half of the fitted maximal effect.
Assay [11] is described as follows: qHTS for differential inhibitors of proliferation of Plasmodium falciparum line W2 (AID 1883).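 Further: parasites grown with compound for 72 h before lysis and staining.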 Further: potency means the concentration at half of the fitted maximal effect. Conditions: Potency: Plasmodium falciparum W2 proliferation inhibition.
Assay [12] is described as follows: qHTS Assay for Modulators of Human Peripheral Myelin Protein 22 (PMP22) Expression/Activity (AID 1967; active means well fitted curve in the direction sought with a large enough effect in the signal ratio; the % refers to the signal ratio). The procedure, abridged: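 Readout is the corrected green/red luminescence ratio after 24 h compound exposure, normalised to untreated cells (0%). Engineered MSC80 mouse Schwann cells express green luciferase from the mouse Pmp22 promoter and red luciferase from EF-alpha as internal control.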

The target in assay [13] is Ferritin light chain (Equus caballus) (UniProt P02791). The assay is described as follows: qHTS Validation Assay for Identification of Novel General Anesthetics (AID 2323). Further: series mostly up to about 77 µM. The procedure, abridged:
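Competitive displacement of the profluorescent anesthetic 1-AMA (50% saturated, PBS) from 10 uM apoferritin, 10 min, room temperature. Activity is normalized 380/535 nm fluorescence; concentration-response fitted with a four-parameter Hill equation.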

Assay [14] addresses ATP-dependent DNA helicase Q1 (Homo sapiens) (UniProt P46063). The experiment in a line: qHTS Validation Assay for Inhibitors of RecQ-Like Dna Helicase 1 (RECQ1) (AID 2353). The procedure, abridged:
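50 nM RECQ1T1 preincubated 15 min with compound in Tris pH 8.0 buffer with MgCl2, DTT, Tween-20 and 2.5 ug/ml poly(dI-dC); started with 200 nM TAMRA/BHQ-2 forked duplex and 2 mM ATP. Unwinding read as fluorescence (525/598 nm), two reads 2 h apart.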

In assay [15] the target is RecQ-like DNA helicase BLM (Homo sapiens) (UniProt P54132). The assay is described as follows: qHTS Validation Assay for Inhibitors of Bloom's syndrome helicase (BLM) (AID 2364). In outline:
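Forked 20-bp duplex substrate (200 nM, TAMRA/BHQ-2) plus 2 mM ATP added after 15 min compound preincubation with 50 nM enzyme, pH 8.0, poly(dI-dC) 2.5 ug/ml. Strand separation followed by fluorescence (525/598 nm) over 2 h, normalized to enzyme-free and DMSO controls.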

The target in assay [16] is Endonuclease 4 (Escherichia coli (strain K12)) (UniProt P0A6C1). The experiment in a line: Counterscreen for APE1 Inhibitors: qHTS Validation Assay for Inhibitors of Endonuclease IV (AID 1708). In outline: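 Enzymatic AP-site incision assay using a double-stranded THF substrate labelled with TAMRA and BHQ-2; released fluorescence signals activity. Enzyme 2 nM, substrate 50 nM, 15 min compound preincubation.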

Results filed as inconclusive are left out. Active and inactive are the calls of the source. Unless noted, the call rests on the fitted dose curve; in most records, active means well fitted curve in the direction sought with a large enough effect; inconclusive means small, poorly fitted or top-dose-only effect, or another doubt; inactive means no such curve, though single readings can be large; an effect the other way counts as inactive or inconclusive.

DNA repair nuclease/redox regulator APEX1 (Homo sapiens), sequence (P27695 whole entry, looked up): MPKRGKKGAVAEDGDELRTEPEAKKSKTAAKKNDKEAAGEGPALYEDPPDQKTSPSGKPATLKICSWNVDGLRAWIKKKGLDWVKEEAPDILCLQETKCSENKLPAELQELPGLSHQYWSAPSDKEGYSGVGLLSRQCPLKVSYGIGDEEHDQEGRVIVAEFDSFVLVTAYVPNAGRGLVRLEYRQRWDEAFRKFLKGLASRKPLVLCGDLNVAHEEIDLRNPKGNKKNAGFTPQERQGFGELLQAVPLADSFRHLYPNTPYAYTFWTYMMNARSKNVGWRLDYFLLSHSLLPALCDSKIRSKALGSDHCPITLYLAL
Ferritin light chain (Equus caballus), sequence (P02791 2-175 limits assumed): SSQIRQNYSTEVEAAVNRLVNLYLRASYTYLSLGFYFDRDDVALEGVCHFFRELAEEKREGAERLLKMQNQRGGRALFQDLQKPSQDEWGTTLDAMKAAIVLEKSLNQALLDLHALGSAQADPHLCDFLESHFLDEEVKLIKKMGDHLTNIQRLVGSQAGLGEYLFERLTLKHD
RecQ-like DNA helicase BLM (Homo sapiens), sequence (P54132 whole entry, looked up): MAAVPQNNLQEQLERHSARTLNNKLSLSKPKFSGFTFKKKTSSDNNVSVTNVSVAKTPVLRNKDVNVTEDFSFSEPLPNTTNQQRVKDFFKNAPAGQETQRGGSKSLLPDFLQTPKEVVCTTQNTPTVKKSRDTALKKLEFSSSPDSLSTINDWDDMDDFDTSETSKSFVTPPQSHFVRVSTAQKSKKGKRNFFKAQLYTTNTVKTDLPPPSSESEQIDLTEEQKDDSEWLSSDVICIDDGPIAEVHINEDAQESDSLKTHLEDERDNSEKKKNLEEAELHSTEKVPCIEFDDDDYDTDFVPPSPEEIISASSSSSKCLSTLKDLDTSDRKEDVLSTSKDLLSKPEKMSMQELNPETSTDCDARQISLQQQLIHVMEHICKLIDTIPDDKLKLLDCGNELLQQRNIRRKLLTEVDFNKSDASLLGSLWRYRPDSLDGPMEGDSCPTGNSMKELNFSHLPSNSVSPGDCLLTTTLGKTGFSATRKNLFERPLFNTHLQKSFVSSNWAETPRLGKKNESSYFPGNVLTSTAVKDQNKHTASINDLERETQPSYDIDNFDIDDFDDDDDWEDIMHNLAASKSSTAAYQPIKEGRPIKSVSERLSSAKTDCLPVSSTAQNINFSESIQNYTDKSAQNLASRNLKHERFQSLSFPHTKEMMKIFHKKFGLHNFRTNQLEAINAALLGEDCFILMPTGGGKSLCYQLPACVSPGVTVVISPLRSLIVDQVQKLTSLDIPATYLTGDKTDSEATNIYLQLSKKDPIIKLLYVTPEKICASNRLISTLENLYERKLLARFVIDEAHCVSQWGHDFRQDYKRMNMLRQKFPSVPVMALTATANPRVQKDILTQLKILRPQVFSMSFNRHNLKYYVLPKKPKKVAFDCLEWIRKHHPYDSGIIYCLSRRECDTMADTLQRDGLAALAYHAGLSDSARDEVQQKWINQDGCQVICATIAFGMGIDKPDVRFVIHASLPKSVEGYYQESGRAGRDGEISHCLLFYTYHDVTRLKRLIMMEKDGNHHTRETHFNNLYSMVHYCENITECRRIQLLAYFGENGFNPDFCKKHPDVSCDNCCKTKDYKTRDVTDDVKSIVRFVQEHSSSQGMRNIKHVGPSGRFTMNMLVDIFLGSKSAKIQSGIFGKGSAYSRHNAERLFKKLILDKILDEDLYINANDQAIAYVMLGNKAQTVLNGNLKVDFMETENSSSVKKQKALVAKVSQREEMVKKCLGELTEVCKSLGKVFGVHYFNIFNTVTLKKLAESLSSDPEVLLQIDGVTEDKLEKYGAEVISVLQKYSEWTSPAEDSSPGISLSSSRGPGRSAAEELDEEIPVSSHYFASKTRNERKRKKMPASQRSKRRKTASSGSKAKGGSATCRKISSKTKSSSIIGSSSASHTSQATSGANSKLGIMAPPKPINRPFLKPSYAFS
ATP-dependent DNA helicase Q1 (Homo sapiens), sequence (P46063 whole entry, looked up): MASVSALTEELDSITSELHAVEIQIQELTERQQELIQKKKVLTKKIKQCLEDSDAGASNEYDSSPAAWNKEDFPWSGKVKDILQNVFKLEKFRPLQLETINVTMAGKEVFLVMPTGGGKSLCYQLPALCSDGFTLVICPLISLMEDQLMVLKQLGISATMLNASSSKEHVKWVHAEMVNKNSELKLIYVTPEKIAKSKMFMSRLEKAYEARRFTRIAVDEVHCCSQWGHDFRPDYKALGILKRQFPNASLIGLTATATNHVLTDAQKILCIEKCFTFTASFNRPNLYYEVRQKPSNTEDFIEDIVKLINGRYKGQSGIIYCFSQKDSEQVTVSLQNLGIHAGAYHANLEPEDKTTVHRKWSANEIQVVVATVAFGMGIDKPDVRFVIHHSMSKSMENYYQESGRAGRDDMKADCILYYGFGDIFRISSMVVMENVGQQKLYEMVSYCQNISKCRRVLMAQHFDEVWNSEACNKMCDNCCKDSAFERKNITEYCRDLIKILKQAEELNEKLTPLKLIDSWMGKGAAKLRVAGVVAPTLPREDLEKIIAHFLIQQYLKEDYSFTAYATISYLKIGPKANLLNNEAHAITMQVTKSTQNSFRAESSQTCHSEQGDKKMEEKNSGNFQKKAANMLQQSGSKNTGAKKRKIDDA

As for `CCCc1c(-c2ccc(O)cc2)nn(-c2ccc(O)cc2)c1-c1ccc(O)cc1`, the compound was called inactive in assay [1] and in [2]. Moreover, the Potency entry in assay [3], in assay [4], in assay [5], in assay [6], in assay [7] and in [8] was “inactive” each time. Further, the Potency result in assay [9] is “inactive”.
Turning to `NC(Cc1cccc(-c2ccccc2CP(=O)(O)O)c1)C(=O)O` (configuration not stated), the compound was classed as inactive in assay [2] and in assay [12]. Also, the Potency result in [3], in assay [4], in [10], in assay [5], in assay [6] and in [7] was “inactive” in each case. Besides, the Potency result in [8], in [11], in assay [9], in [13], in assay [14] and in assay [15] was “inactive” each time.
As to `c1ccc2nc(C3=NCCN3)ccc2c1`, the compound was classed as inactive in assay [1] and in assay [2]. In addition, the Potency result in [3], in [4], in assay [16], in assay [10], in [6] and in assay [7] was “inactive” throughout. In addition, the Potency entry in assay [8], in [9] and in assay [15] was “inactive” throughout.
As for `Cc1cccc(C2CN(C)CCc3c2cc(O)c(O)c3Cl)c1` (configuration not stated), the compound was classed as inactive in assay [2]. In addition, the Potency result in assay [3], in assay [4], in assay [16], in assay [13] and in assay [15] was “inactive” in each case. Further, the Potency in [10] was 7.94 µM (active); in [5], 8.91 µM (active); in assay [6], 8.91 µM (active); in assay [7], 11.2 µM (active); in assay [11], 7.08 µM (active); in assay [9] it was 12.6 µM (active).
As to `COC1(C2=NCCN2)COc2ccccc2O1` (configuration not stated), the call in [2] and in assay [12] was inactive. The Potency result in assay [3], in [4], in assay [16], in [10], in assay [6] and in assay [7] was “inactive” throughout. In addition, the Potency result in assay [8], in assay [9], in assay [13] and in assay [14] was “inactive” throughout.
On to `COc1cc(N)c(Cl)cc1C(=O)OCCN1CCCCC1`, for which the result in [1], in [2] and in assay [12] was inactive. Further, the Potency result in assay [3], in [6], in assay [7], in assay [8], in assay [9] and in assay [13] was “inactive” in each case. In addition, the Potency entry in [14] and in assay [15] was “inactive” in each case.
As for `[Li+]`, the compound was classed as inactive in assay [1], in assay [2] and in assay [12]. Also, the Potency entry in [3], in assay [16], in assay [10], in assay [5], in [6] and in [7] was “inactive” each time. The Potency result in assay [8], in assay [11], in [9] and in assay [13] was “inactive” each time.
On to `C#CC(N)CCC(=O)O` (configuration not stated), for which the result in assay [2] and in assay [12] was inactive. The Potency result in [3], in assay [10], in assay [5], in assay [6], in assay [7] and in assay [8] was “inactive” each time. The Potency result in assay [9], in [13], in assay [14] and in assay [15] was “inactive” throughout.
As for `CNC(=O)c1cc2c(cn1)[nH]c1ccccc12`, the call in [1] and in assay [2] was inactive. For the same compound, the Potency result in [4], in assay [16], in [7], in assay [8] and in assay [13] was “inactive” each time. Also, the Potency in [10] and in [11] was 12.6 µM (active) in each case.
As to `O=C(O)C1CN(CCCP(=O)(O)O)CCN1` (configuration not stated), the compound was classed as inactive in assay [2] and in assay [12]. Besides, the Potency entry in assay [4], in assay [16], in [10], in [5], in assay [6] and in assay [7] was “inactive” each time. Also, the Potency entry in assay [8], in [11], in assay [9] and in assay [13] was “inactive” in each case.
Consider `COc1ccc(CCN(C)CCc2ccc(OC)c(OC)c2)cc1OC`, for which the outcome in assay [1] and in [2] was inactive. Moreover, the Potency result in assay [4], in assay [7], in assay [8], in assay [9], in [13] and in assay [14] was “inactive” throughout. Further, in assay [11], the Potency was 14.1 µM (active).
For the compound `C=CC[C@H](N)C(=O)O`, the call in assay [1] and in assay [2] was inactive. The Potency result in assay [4], in [16], in assay [10], in assay [5], in assay [6] and in [7] was “inactive” in each case. Also, the Potency entry in assay [8], in assay [11], in assay [9], in assay [13], in assay [14] and in assay [15] was “inactive” each time.
As for `NCCCCN`, the call in [1], in assay [2] and in assay [12] was inactive. Further, the Potency result in assay [3], in [10], in [5], in assay [6], in assay [7] and in assay [8] was “inactive” throughout. The Potency entry in [11], in [9], in assay [13], in assay [14] and in [15] was “inactive” each time.
